According to PubChem BioAssay AID1347076 (National Center for Advancing Translational Sciences (NCATS), 2019):
The campaign covered roughly 400,000 compounds. About 13,000 (3.2%) were called active. Inconclusive results (about 18%) are left out. The sample holds actives, similar compounds and a random draw of the others, so the mix is not that of the screen. The call rests on the fitted dose curve; in most records, active means well fitted cell-killing curve with a large enough effect; inconclusive means small, poorly fitted or top-dose-only effect, or effect the other way; inactive means flat fitted curve, though single readings scatter.

Test: qHTS assay for MDR1-selective chemotherapeutics: Primary screen using the drug-selected MDR subline cells KB-V1; further: nearly all actives have a fitted effect of over 60% in size
Conditions: KB-V1 MDR cells viability, CellTiter-Glo, 72 h; series mostly up to 46.1 µM; activity change, negative = cytotoxicity: at the top concentration
Outline: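 Following 72 h at 37 degrees C with compound, KB-V1 cell viability was read by CellTiter-Glo luminescence, medium being phenol-red-free DMEM plus 10% FBS; concentration-response parameters came from normalized, curve-fitted qHTS data.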
On the % scale 0 is the no-effect control and ±100 the full control effect; potency means the concentration at half of the fitted maximal effect.

Compound | activity change, negative = cytotoxicity | Potency
Cc1nn(CC(=O)N/N=C/c2ccc(F)cc2)c(C)c1[N+](=O)[O-] | 18.1% (inactive) | –
CN(C)S(=O)(=O)c1cccc(NC(=O)COC(=O)/C=C/c2cccs2)c1 | 15.2% (inactive) | –
Cc1ccc(OCCCCN2CCCCC2)c(Br)c1 | – | 16.4 µM (active)
C[C@@H]1CN([C@@H](C)CO)S(=O)(=O)c2ccc(-c3ccc(C(=O)N(C)C)cc3)cc2O[C@@H]1CN(C)Cc1ccccc1C(=O)O | 15.8% (inactive) | –
CCc1nnc(NC(=O)c2ccco2)s1 | 27.7% (inactive) | –
CC(=O)c1ccc(OCC(=O)N(C)C2CCS(=O)(=O)C2)cc1 (stereo unspecified) | 7.87% (inactive) | –
CN(CC(=O)Nc1cccc(F)c1)C(=O)C1=COCCO1 | 17.7% (inactive) | –
CCC(=O)N1CCc2cc(Br)cc(S(=O)(=O)CCC(=O)NCCc3ccc(OC)c(OC)c3)c21 | 0% (inactive) | –
N#Cc1cnn2cc(CCN3CCOCC3)c(-c3ccc(F)cc3)nc12 | -3.16% (inactive) | –
Cc1cc(O)ccc1-c1cnc2ccccc2n1 | – | 14.6 µM (active)
Cc1cccc(CC(=O)Nc2c3c(nn2-c2cccc(Cl)c2)CS(=O)C3)c1 (stereo unspecified) | – | 20.6 µM (active)
COc1ccc(CNS(=O)(=O)c2cc(-c3cc(C)no3)ccc2C(C)C)cc1 | – | 13 µM (active)
CCc1nc2c(OCCOc3ccccc3)cccn2c1N(C)C(=O)c1cccs1 | 1.04% (inactive) | –
Cc1ccc(S(=O)(=O)N2C[C@H]3C(=O)C[C@@H](c4cccc5ccccc45)N(S(=O)(=O)c4ccc(C)cc4)[C@H]3C[C@H]2c2ccc(Cl)cc2)cc1 | 7.7% (inactive) | –
CCc1ccc(Sc2cc(C(=O)NCCCOC(C)C)c3ccccc3n2)cc1 | -5.59% (inactive) | –
C/C(COc1ccccc1)=N\NC(=O)c1nnn(-c2nonc2N)c1-c1ccc(C)cc1 | 17.6% (inactive) | –
NC(=O)C1CCN(C(=O)c2cccc(NC(=O)c3nsc4ccccc34)c2)CC1 | 0% (inactive) | –
Cn1c(SCC(=O)OC2CCCCC2)nnc1-c1ccc(S(=O)(=O)N2CCCC2)cc1 | -8.43% (inactive) | –
CNC(=S)NNC(=O)c1sccc1OCc1ccccc1 | -21.8% (inactive) | –
Cc1ccc(C(=O)Nc2c(-c3ccccc3)[nH][nH]c2=O)cc1 | 1.55% (inactive) | –
C=CCOC(=O)C1=C(C)NC(C)=C(C(=O)OCC=C)C1c1cccs1 | – | 16.4 µM (active)
COc1ccc(F)cc1S(=O)(=O)NCC(c1ccc2c(c1)OCO2)N1CCN(C)CC1 (stereo unspecified) | 8.77% (inactive) | –
C[C@H]1CN([C@@H](C)CO)C(=O)CCCn2cc(nn2)CO[C@@H]1CN(C)S(=O)(=O)c1cccc(C#N)c1 | -8.91% (inactive) | –
CCCC(=O)Nc1ccc(Cl)c(NC(=O)c2ccc(Br)o2)c1 | – | 20.6 µM (active)
Cc1cc(C(=O)OCC(=O)N2C(C)CCCC2C)c2ccccc2n1 (stereo unspecified) | -17.1% (inactive) | –
COc1ccccc1OCc1nc2ccccc2s1 | -20% (inactive) | –

Compound | activity change, negative = cytotoxicity | Potency
CN(CC(=O)NCCc1ccccn1)S(=O)(=O)c1ccc(Cl)cc1 | -26.4% (inactive) | –
N#Cc1ccc(C2N=C(c3ccccc3)NO2)cc1 (stereo unspecified) | – | 18.4 µM (active)
CCCCN1C[C@H](c2ccc(Br)cc2)[C@@H](CC(=O)Nc2ccc(Br)cc2)C1=O | -4.39% (inactive) | –
CC(=O)Nc1ccc(Nc2cc(C)nc(Nc3ccc(NC(C)=O)cc3)n2)cc1 | 0.471% (inactive) | –
Nc1nc2ncccn2c1-c1ccccc1 | -4.04% (inactive) | –
Oc1ccccc1-c1nc2ccc(Cl)cn2c1Nc1ccc2c(c1)OCCO2 | 0.195% (inactive) | –
O=C(CSc1ncc(CO)n1Cc1ccc(F)cc1)NCc1ccco1 | -4.36% (inactive) | –
COc1cccc(-c2cnc3c(NC(C)=O)cc(-c4cccc(NC(C)=O)c4)cn23)c1 | 3.14% (inactive) | –
CC(C)N(C(=O)CN1CCN(S(=O)(=O)c2ccc(Br)s2)CC1)C(C)C | – | 23.1 µM (active)
COc1ccc(C(=O)Nc2c(Cl)cc(Cl)cc2C(=O)N2CCC(C)CC2)cc1 | – | 3.26 µM (active)
CC1(C)N=C(SCc2ccccc2Cl)c2ccccc2N1 | 12.4% (inactive) | –
COc1ccc(-n2c(=O)c3ccccc3n(Cc3ccccc3Cl)c2=O)cc1 | 29.4% (inactive) | –
O=C(CN1CCCCC1)Nc1ccccc1C(=O)NC1CC1 | -13.3% (inactive) | –
CCCCn1nnnc1C(c1ccccc1)N1CCN(c2ccccc2OC)CC1 (stereo unspecified) | -12.7% (inactive) | –
Cc1cccc(CNC(=O)c2cnc3sc(N4CCCCC4)nn3c2=O)c1 | 0% (inactive) | –
CC(=O)Nc1ccc(NC(=O)CSCc2cnn(-c3ccccc3)c2-n2cccc2)cc1 | -13.4% (inactive) | –
CCN(CC)C(=O)CSc1nnc(-c2cccc(OC)c2)o1 | – | 11.6 µM (active)
COCCOCCn1cnc2ccccc21 | -0.954% (inactive) | –
O=C(NN1C(=O)C2C(C1=O)C1C=CC2C12CC2)c1ccccc1Cl (stereo unspecified) | 13.1% (inactive) | –
COc1cc(/C=N/NC(=O)c2ccoc2C)ccc1OCCN1CCCCC1 | 22.5% (inactive) | –
COc1ccc(-c2cc3c(c4c2ccn4C)C2CCC3C2)cn1 (stereo unspecified) | -1.27% (inactive) | –
Fc1ccc2[nH]c3c(N4CCSCC4)ncnc3c2c1 | – | 3.26 µM (active)
C/C(=C\c1ccccc1)C1NC(=O)c2c(sc3c2CCCC3)N1 (stereo unspecified) | 0% (inactive) | –
O=C(CSc1nnc(-c2cccnc2)n1CCc1ccccc1)NCc1ccccc1 | -3.79% (inactive) | –
CCOC(=O)c1cnn2c(SC)ncnc12 | 6.59% (inactive) | –
CC(=O)c1c(Nc2ccccc2)sc(C(=O)c2ccccc2)c1C | – | 3.66 µM (active)

Compound | activity change, negative = cytotoxicity | Potency
COc1ccc(Br)cc1C(=O)NC(=S)Nc1cc(-c2nc3ccccc3[nH]2)ccc1C | -18.6% (inactive) | –
Cc1ccc(C(=O)Nc2ccc(C(=O)O)cc2)cc1S(=O)(=O)Nc1ccccc1 | 1.49% (inactive) | –
Cc1[nH]c2ccccc2c1C(=O)C(=O)NCc1nnnn1-c1cccc(F)c1 | 12.9% (inactive) | –
COc1ccc(OCCCn2c(C)nc3cc(C)c(C)cc32)cc1 | -11.1% (inactive) | –
CC(NC(=O)c1ccccc1F)c1cccc2ccccc12 (stereo unspecified) | -13.6% (inactive) | –
NC(=O)C1CCN(c2ncc(-c3ccc(Cl)cc3)s2)CC1 | 13.3% (inactive) | –
COc1ccc(/C=C/C(=O)c2cc(Br)ccc(=O)c2O)cc1 | – | 14.6 µM (active)
Cc1cc(=O)oc2cc(OCC3CC(c4ccccc4Cl)=NO3)ccc12 (stereo unspecified) | – | 1.16 µM (active)
COc1cc(CN2CCC(C(N)=O)CC2)ccc1OCc1ccccc1 | 4.51% (inactive) | –
Cc1cccc(N(Cc2ccccc2)C(=O)c2cc(S(=O)(=O)N3CCOCC3)ccc2F)c1 | -12.4% (inactive) | –
CCCCNC(=O)c1nc(C2CCN(S(=O)(=O)c3ccc(F)c(F)c3)CC2)oc1-c1cccc(C(F)(F)F)c1 | -6.49% (inactive) | –
Cc1c(C(=O)Nc2ccccn2)oc2ccc(Br)cc12 | – | 11.6 µM (active)
Cc1cc(O)ccc1-c1cc(C(=O)NCc2cc(C(F)(F)F)cc(C(F)(F)F)c2)[nH]n1 | 7.22% (inactive) | –
Clc1ccccc1CSc1nncn2c1cc1occc12 | -18.7% (inactive) | –
C=CCNc1scc(-c2ccccc2)[n+]1CC=C | 8.94% (inactive) | –
Cc1ccc2nc(-c3cccnc3)c(NC3CCCC3)n2c1 | – | 2.59 µM (active)
COc1ccc(Br)cc1CN1CCN(C(=O)c2cccc(OC)c2OC)CC1 | -7.38% (inactive) | –
CC(C)Oc1ccc(CN2CCC2(C)C(=O)NCc2ccc(C(F)(F)F)cc2)cc1 (stereo unspecified) | -8.92% (inactive) | –
CN(C)CCN1CCN(c2cc(-c3cccc(Cl)c3)nc3ccnn23)CC1 | 7.25% (inactive) | –
CC(C)Cn1c(=O)c2ccccc2n2c(-c3cccc(Cl)c3)nnc12 | 0% (inactive) | –
CC(C)(C)C(=O)Nc1cccc(-c2ccc[nH]2)n1 | – | 16.4 µM (active)
O=C(Nc1cccc(S(=O)(=O)N2CCCCC2)c1)c1ccc2c(c1)OCO2 | – | 3.26 µM (active)
CC1=NCCN1S(=O)(=O)c1cccc([N+](=O)[O-])c1 | 20.1% (inactive) | –
Fc1ccc(N2CCN(Cc3cnc(Oc4ccc(Br)cc4)s3)CC2)cc1 | 0% (inactive) | –
Cc1ccc(S(=O)(=O)N(C)CC(=O)NCC(c2ccc(F)cc2)N2CCOCC2)cc1 (stereo unspecified) | -1.34% (inactive) | –
Cc1ccc(Cl)cc1N1CCN(C(=O)C2CCC(CNS(=O)(=O)c3cccs3)CC2)CC1 (stereo unspecified) | – | 10.3 µM (active)

Compound | activity change, negative = cytotoxicity | Potency
O=C(CCNC(=O)c1ccccc1Cl)NCc1ccco1 | 17.2% (inactive) | –
Cn1c(=O)c2c(SCC(=O)NCC3CCCO3)nc(-c3ccccc3F)nc2n(C)c1=O (stereo unspecified) | 28.3% (inactive) | –
CN(CC(=O)O)S(=O)(=O)c1ccc2oc3ccccc3c2c1 | 10.8% (inactive) | –
COc1cc2c(cc1OC)C(Cc1cc(OC)c(OC)cc1[N+](=O)[O-])=NCC2 | – | 9.2 µM (active)
COc1ccc(C(=O)CC(=O)C(=O)Nc2cc([N+](=O)[O-])ccc2OC)cc1 | -1.07% (inactive) | –
Brc1ccccc1/C=N/Nc1nc2ccccc2o1 | 16.2% (inactive) | –
COc1ccc(C(=O)Nc2cc(C)ccc2NC(=O)COc2ccccc2)cc1 | -2.79% (inactive) | –
COc1ccc(C2CC(=O)N(Cc3ccccc3C)c3c2c(C)nn3-c2nc(C)cc(C)n2)c(OC)c1 (stereo unspecified) | -1.08% (inactive) | –
O=C(CSc1nc(C2CC2)nc2ccccc12)Nc1cccc(O)c1 | -5.09% (inactive) | –
CCN(CC)c1nc(C#N)nc(OC)n1 | -5.8% (inactive) | –
COc1ccc(NC(=O)C(c2ccncc2)n2c(=O)c(-c3cc4ccccc4[nH]3)nc3ccccc32)cc1 (stereo unspecified) | -0.812% (inactive) | –
Cc1cc(C)n(-c2nc(C(F)(F)F)nc3ccccc23)n1 | 18.4% (inactive) | –
Cc1cc2ccccc2n1CCNC(=O)c1ccc(F)cc1 | 0% (inactive) | –
CN(C)c1ccc(NC(=O)CSc2nc(-c3ccco3)cc(C(F)(F)F)n2)cc1 | -4.3% (inactive) | –
COc1ccc(CN(C)C(=O)CC(c2ccccc2)c2ccccc2)cc1 | -6.46% (inactive) | –
CC1(C(=O)NCC2CCOCC2)Cc2c(-c3cccc(C(N)=O)c3)ccnc2O1 (stereo unspecified) | 3.72% (inactive) | –
CCCSc1nc2sc3c(c2c(=O)n1-c1cccc(Br)c1)CC(C)(C)OC3 | -22.2% (inactive) | –
COc1ccc(-c2cc(NC=O)c3ncc(-c4cccc(C(=O)N(C)C)c4)n3c2)c(OC)c1 | 6.08% (inactive) | –
COC(=O)[C@]12CCCCC=C1N(Cc1ccco1)C(=O)[C@H](CC(=O)NCC1CCCCC1)C2 | 6.39% (inactive) | –
C(=C\c1ccccc1)/CSc1nnc(-c2cccnc2)n1Cc1ccco1 | 0% (inactive) | –
CCc1c(C)nc(N2CCN(Cc3ccccc3)CC2)[nH]c1=O | -7.43% (inactive) | –
O=C(NNC1=NCCC1)c1cccc(S(=O)(=O)N2CCCCC2)c1 | 0.111% (inactive) | –
CC1=NN(C(=O)Cc2ccc(C)cc2)C(O)(c2cccnc2)C1 (stereo unspecified) | 0.391% (inactive) | –
